# The entries come from a sample that favours hits as a whole.
# DUX4 txn inh = DUX4-mediated transcription inhibition; activity change, negative = inhibition, % (test concentration not listed); actives 0.8% (n = 37,000); 293T-iDUX4 ZSCAN4-Gaussia luciferase reporter, 24 h; hits give low values;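 active = mean inhibition of at least 10% in the main channel, exceeding the control channel by a set limit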;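 also: 0% = median of neutral control wells and -100% = median of positive control wells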
# * hit, by the source's call; ! = not active in a repeat.
SMILES,DUX4 txn inh
CO[C@@H]1CC[C@H]2CCN(C)C(=O)C[C@@H](c3ccccc3)CN(C)C(=O)c3cccc(C#N)c3OC[C@H]1O2,2
C[C@H](O)C#Cc1ccc([C@@H]2[C@H](CO)N3CCCCN(S(=O)(=O)c4ccccc4)C[C@@H]23)cc1,1
CN(C)CC(=O)N1[C@@H]2c3ccc(-c4ccccc4)c(=O)n3C[C@H]1[C@H](CO)[C@H]2C(=O)N1CCOCC1,6
COc1ccccc1CNC(=O)C[C@@H]1CC[C@H]2[C@H](COc3ccc(NC(=O)Nc4ccc(F)c(F)c4)cc3C(=O)N2C)O1,1
O=C(c1cccc(F)c1)N1CCCCN2[C@H](C1)[C@@H](c1ccc(/C=C/c3ccccc3)cc1)[C@@H]2CO,-41*
C[C@H](CO)N1C[C@H](C)[C@@H](CN(C)C)OCc2ccccc2-c2c(n(C)c3ccccc23)C1=O,3
N#Cc1cccc(-c2ccc3c(c2)[C@@H]2[C@@H](CCN2Cc2cncnc2)[C@@H](CO)N3)c1,-5
N#C[C@H]1[C@@H](c2ccc(C#Cc3ccccc3F)cc2)[C@@H](CO)N1C(=O)C1CC1,-4
C[C@H](CO)N1C[C@H](C)[C@@H](CN(C)Cc2cccc(C(=O)O)c2)OCc2ccccc2-c2c(n(C)c3ccccc23)C1=O,-1
C[C@H](CO)N1C[C@H](C)[C@H](CN(C)C)OCc2cn(nn2)CCCC1=O,1
CCNC(=O)[C@H]1[C@H](CO)[C@H]2Cn3c(ccc(C4=CCCCC4)c3=O)[C@H]2N1Cc1ccc2c(c1)OCO2,-3
O=C(C[C@H]1CC[C@@H](NC(=O)c2ccc3c(c2)OCO3)[C@@H](CO)O1)NCc1ccc(Oc2ccccc2)cc1,-45*
C[C@@H]1CN([C@H](C)CO)C(=O)c2cc(NC(=O)CCCN(C)C)ccc2O[C@@H](C)CCCCO[C@H]1CN(C)S(=O)(=O)c1ccc(Cl)cc1,-2
COc1ccc2c3c([nH]c2c1)[C@@H](CO)N(C(=O)c1cnccn1)CC31CN(S(C)(=O)=O)C1,15
CN1c2ccc(Br)cc2[C@H]2[C@H](CCN2C(=O)c2cccc(F)c2)[C@H]1CO,-9
COCC(=O)N1CC(=O)N2[C@H](C1)[C@H](c1ccc(Br)cc1)[C@@H]2CO,11
Cc1ccccc1S(=O)(=O)N1C[C@@H](O)COC[C@@H]2O[C@H](CC(=O)NCCc3ccccc3)CC[C@H]21,10
COc1cccc(S(=O)(=O)Nc2ccc3c(c2)C(=O)N(C)C[C@H](OC)[C@@H](C)CN(Cc2ccccc2F)[C@H](C)CO3)c1,-4
O=C(C[C@H]1C[C@@H]2c3cc(NC(=O)Cc4ccncc4)ccc3O[C@@H]2[C@H](CO)O1)NCc1ccc(-c2ccccc2)cc1,-10
C[C@H]1CN([C@@H](C)CO)S(=O)(=O)c2ccc(C3=CCCC3)cc2O[C@@H]1CN(C)CC1CCOCC1,5
Cc1ccccc1S(=O)(=O)N1CC[C@@H]2[C@@H](CO)N(C)c3ccc(Br)cc3[C@@H]21,-23*
O=C(C[C@@H]1C[C@@H]2c3cc(NC(=O)C4CCC4)ccc3O[C@@H]2[C@@H](CO)O1)NCc1cccc(F)c1,-1
C/C=C/c1ccc(C2[C@H]3CNC[C@@H]2N3Cc2nccs2)cc1 (some centres undefined),9
O=C1[C@@H](Cc2ccc(C(F)(F)F)cc2)CCn2cc(nn2)COC[C@@H]2CCCCN12,5
O=S(=O)(c1ccc(F)cc1)N1CCCCN2[C@@H](CO)[C@H](c3ccc(C#CC4CC4)cc3)[C@@H]2C1,-26*
SMILES,DUX4 txn inh
CC(C)NC(=O)N1CC2(C1)[C@@H](c1ccccc1)[C@H](CO)N2C(=O)C1CCCCC1,10
Cc1ccccc1-c1ccc([C@@H]2[C@H]3CN(C(=O)Nc4cccc(F)c4)CCCCN3[C@H]2CO)cc1,-43*
Cc1ccccc1-c1ccc([C@@H]2[C@@H](CO)N3CCCCN(C(=O)NC4CCCC4)C[C@H]23)cc1,-9
C[C@@H]1CN([C@@H](C)CO)C(=O)c2c(c3ccccc3n2C)-c2ccccc2CO[C@H]1CN(C)Cc1cccc(O)c1,-9
CN1[C@H](C(=O)NC2CCCC2)[C@@H](CO)[C@@H]2Cn3c(ccc(/C=C/c4ccccc4)c3=O)[C@@H]21,-3
CN(C)C(=O)C[C@H]1C=C[C@H](NC(=O)C2CCOCC2)[C@@H](CO)O1,4
CCN1[C@@H]2c3ccc(-c4cccc(OC)c4)c(=O)n3C[C@@H]2[C@@H](CO)[C@@H]1C(=O)N(C)C,3
COc1ccc2c3c([nH]c2c1)[C@H](CO)N(Cc1cc(F)ccc1F)CC31CN(C(=O)C2CCC2)C1,-74*
O=C(C[C@H]1C[C@H]2c3cc(NC(=O)Nc4ccc(C(F)(F)F)cc4)ccc3O[C@H]2[C@@H](CO)O1)NCc1ccc(Cl)cc1,-4
COc1ccc2c3c([nH]c2c1)[C@H](CO)N(C(=O)Nc1ccc(F)cc1)CC31CN(CC2CC2)C1,2
O=C(C[C@H]1C=C[C@H](NC(=O)Cc2cccnc2)[C@@H](CO)O1)Nc1ccc(-c2ccccc2)cc1,-2
COc1ccc2c3c([nH]c2c1)[C@H](CO)N(C(=O)Nc1ccc(F)cc1)CC31CN(S(C)(=O)=O)C1,7
CN(C)C(=O)c1ccc(-c2ccc(C3[C@@H]4CN(S(=O)(=O)c5ccccc5F)C[C@H]3N4)cc2)cc1 (some centres undefined),1
CN1CCN(C(=O)[C@H]2[C@H](CO)[C@H]3Cn4c(ccc(C5=CCCCC5)c4=O)[C@@H]2N3S(C)(=O)=O)CC1,1
C[C@@H]1CN([C@@H](C)CO)C(=O)c2ccccc2-c2ccccc2CO[C@@H]1CN(C)C(=O)Nc1ccc2c(c1)OCO2,10
CN1c2ccc(C#Cc3cccnc3)cc2[C@@H]2[C@@H](CCN2C(=O)c2cccc(F)c2)[C@H]1CO,-37*
O=C(CN1CCOCC1)N1CCCCN2[C@H](CO)[C@@H](c3ccc(C#Cc4ccccc4F)cc3)[C@H]2C1,-7
CC(C)(O)C#Cc1ccc([C@@H]2[C@H]3CN(Cc4ccccc4F)CCCCN3[C@H]2CO)cc1,7
C[C@@H]1CN([C@@H](C)CO)C(=O)CCCn2nncc2CO[C@H]1CN(C)Cc1ccc(C(=O)Nc2ccccc2N)cc1,-25*
CO[C@H](CN(C)S(=O)(=O)c1ccccc1)[C@@H](C)CN(Cc1ccccc1Cl)[C@@H](C)CO,4
O=S(=O)(c1ccccc1)N1CCCCN2[C@H](C1)[C@@H](c1ccc(C#Cc3cccnc3)cc1)[C@@H]2CO,0
COc1cccc(S(=O)(=O)N[C@@H]2C=C[C@@H](CC(=O)NCc3ccncc3)O[C@H]2CO)c1,3
C[C@H](CO)N1C[C@H](C)[C@@H](CN(C)Cc2ccc(C(=O)Nc3ccccc3N)cc2)OCc2cnnn2CCCC1=O,-20*
O=S(=O)(c1ccccc1)N1CCCCN2[C@@H](CO)[C@H](c3ccc(C#CC4CCCC4)cc3)[C@@H]2C1,4
O=C(Nc1ccc(F)cc1)N1C[C@@H]2N[C@H](C1)C2c1ccc(-c2cccnc2)cc1 (some centres undefined),-37*!
Cc1noc(C)c1NC(=O)Nc1ccc2c(c1)C(=O)N(C)[C@H]1CC[C@@H](CC(=O)NCc3ccc(Cl)cc3)O[C@H]1CO2,1
C/C=C/c1ccc(C2[C@@H]3CN(S(=O)(=O)c4ccc(C)cc4)C[C@H]2N3)cc1 (some centres undefined),4
O=C(CN1CCOCC1)N1CCCCN2[C@@H](CO)[C@@H](c3ccc(C#Cc4ccccc4F)cc3)[C@@H]2C1,-9
COc1ccccc1-c1ccc([C@H]2[C@@H](CO)N3CCCCN(C(=O)NC4CCCC4)C[C@H]23)cc1,-23*
CC(=O)N1CCCCN2[C@@H](CO)[C@H](c3ccc(C#Cc4ccccc4F)cc3)[C@@H]2C1,-10
